Test results taken from the antibiotic and cytotoxicity screens of Wong et al. (2023).
Hit rate of the full screen: of about 39,000 compounds, about 3,300 (8.5%) were called active. The full list was thinned out, with actives kept by preference.

Each compound was assayed on HepG2 (assay: cytotoxicity call (relative viability < 0.9)). Details: 10 µM.
For O=c1ccc2cc3ccoc3cc2o1, the cytotoxicity call was “inactive”.
In the case of C[C@@H]1CCCCO[C@H](CN(C)S(=O)(=O)c2ccc(Cl)cc2)[C@@H](C)CN([C@H](C)CO)C(=O)c2cc(NC(=O)c3ccccc3)ccc2O1, the cytotoxicity call is reported as “inactive”.
C[C@H](CO)N1C[C@H](C)[C@H](CN(C)S(C)(=O)=O)Oc2ccc(NS(=O)(=O)c3ccc(Cl)cc3)cc2C1=O was tested, and the cytotoxicity call was “inactive”.
In the case of C[C@@H]1CCCCO[C@H](CN(C)C(=O)Nc2ccc(C(F)(F)F)cc2)[C@H](C)CN([C@H](C)CO)C(=O)c2cc(NS(=O)(=O)c3ccccc3)ccc2O1, the cytotoxicity call is reported as “active”.
For C[C@H]1CN([C@@H](C)CO)C(=O)c2cccc(NC(=O)C3CCCCC3)c2O[C@H]1CN(C)Cc1ccc(C(=O)Nc2ccccc2N)cc1, the cytotoxicity call was “active”.
In the case of C[C@H]1CCCCO[C@H](CN(C)C(=O)Nc2cccc3ccccc23)[C@@H](C)CN([C@@H](C)CO)C(=O)c2cc(NS(=O)(=O)c3cn(C)cn3)ccc2O1, the cytotoxicity call is reported as “inactive”.
For O=C(O)c1cc(O[C@@H]2O[C@H](CO)[C@@H](O)[C@H](O)[C@H]2O)c2ccccc2c1O, the cytotoxicity call was “inactive”.
In the case of C[C@@H]1CN([C@H](C)CO)C(=O)c2cc(NC(=O)Cc3ccccc3)ccc2O[C@@H](C)CCCCO[C@@H]1CN(C)Cc1ccncc1, the cytotoxicity call is reported as “inactive”.
Cc1noc(C)c1NC(=O)N(C)C[C@H]1Oc2ccc(NS(=O)(=O)c3ccccc3)cc2C(=O)N([C@H](C)CO)C[C@@H]1C was tested, and the cytotoxicity call was “inactive”.
CCOC(=O)c1c(CN2CCN(Cc3ccccc3)CC2)n(-c2ccccc2)c2cc(Br)c(O)cc12 was tested, and the cytotoxicity call was “inactive”.
In the case of C[C@@H]1CN([C@H](C)CO)C(=O)c2cccc(NC(=O)C3CC3)c2O[C@H]1CN(C)S(=O)(=O)c1ccccc1, the cytotoxicity call is reported as “inactive”.
In the case of CCOC(=O)[C@H](Cc1ccccc1)NC(=O)Cn1cc(C(=O)NO)nn1, the cytotoxicity call is reported as “inactive”.
With C[C@H](CO)N1C[C@H](C)[C@@H](CN(C)S(=O)(=O)c2ccc(Cl)cc2)OCCCC[C@H](C)Oc2ccc(NC(=O)Nc3ccc(F)cc3)cc2C1=O the cytotoxicity call was “inactive”.
For C[C@@H]1CCCCO[C@@H](CN(C)S(=O)(=O)c2ccc(Cl)cc2)[C@H](C)CN([C@H](C)CO)C(=O)c2cc(NC(=O)Nc3ccc(F)cc3)ccc2O1, the cytotoxicity call was “active”.
With O=C(Nc1nccs1)[C@@H]1[C@@H](CO)[C@@H]2Cn3c(cccc3=O)[C@H]1N2C(=O)C1CC1 the cytotoxicity call was “inactive”.
C[C@@H]1CN([C@H](C)CO)C(=O)Cc2cc(NC(=O)Cc3cn(C)c4ccccc34)ccc2O[C@@H]1CN(C)Cc1ccc(C(=O)Nc2ccccc2N)cc1 was tested, and the cytotoxicity call was “inactive”.
With C[C@@H]1CN([C@H](C)CO)S(=O)(=O)c2ccc(C#Cc3cccnc3)cc2O[C@H]1CN(C)C(=O)Nc1ccc2c(c1)OCO2 the cytotoxicity call was “inactive”.
Cc1noc(C)c1S(=O)(=O)Nc1ccc2c(c1)CC(=O)N([C@H](C)CO)C[C@H](C)[C@H](CN(C)CC1CC1)O2 was tested, and the cytotoxicity call was “inactive”.
For C[C@@H]1CN([C@H](C)CO)C(=O)c2cccc(NC(=O)Nc3cccc4ccccc34)c2O[C@H]1CN(C)C(=O)Nc1ccc2c(c1)OCO2, the cytotoxicity call was “inactive”.
Cc1noc(C)c1S(=O)(=O)N(C)C[C@@H]1Oc2ccc(NC(=O)Cc3cn(C)c4ccccc34)cc2CC(=O)N([C@@H](C)CO)C[C@@H]1C was tested, and the cytotoxicity call was “inactive”.
C[C@@H]1CN([C@@H](C)CO)C(=O)c2cc(NC(=O)Cn3cnnn3)ccc2O[C@H]1CN(C)Cc1ccc(Oc2ccccc2)cc1 was tested, and the cytotoxicity call was “inactive”.
C[C@@H]1CCCCO[C@@H](CN(C)Cc2ccc(C(F)(F)F)cc2)[C@H](C)CN([C@H](C)CO)C(=O)c2cc(NC(=O)C3CCCCC3)ccc2O1 was tested, and the cytotoxicity call was “inactive”.
C[C@H](CO)N1C[C@H](C)[C@@H](CN(C)S(=O)(=O)c2ccc(Cl)cc2)OCCCC[C@H](C)Oc2ccc(NS(=O)(=O)c3cccs3)cc2C1=O was tested, and the cytotoxicity call was “inactive”.
C[C@@H]1CN([C@H](C)CO)C(=O)c2cc(NC(=O)Nc3ccc(C(F)(F)F)cc3)ccc2O[C@H]1CN(C)Cc1ccc2c(c1)OCO2 was tested, and the cytotoxicity call was “inactive”.
In the case of COc1ccc(CN(C)C[C@H]2OCCCC[C@H](C)Oc3ccc(NC(=O)Nc4cccc5ccccc45)cc3C(=O)N([C@H](C)CO)C[C@@H]2C)cc1, the cytotoxicity call is reported as “inactive”.
CN(C)CCCN1C(=O)[C@@H]2[C@@H](C1=O)[C@@H]1C=C[C@@H]2C1 was tested, and the cytotoxicity call was “inactive”.
In the case of COc1ccc(C#Cc2ccc([C@@H]3[C@@H](CO)N4CCCCN(S(=O)(=O)c5cn(C)cn5)C[C@H]34)cc2)cc1, the cytotoxicity call is reported as “inactive”.
In the case of COc1ccc(NC(=O)Nc2ccc3c(c2)C(=O)N([C@H](C)CO)C[C@H](C)[C@@H](CN(C)S(=O)(=O)c2ccc(OC)cc2)OCCCC[C@@H](C)O3)cc1, the cytotoxicity call is reported as “inactive”.
CON=C(C(=O)NC1C(=O)N2C(C(=O)O)=C(C[N+]3(C)CCCC3)CSC12)c1csc(N)n1.[Cl-] (stereo not drawn) was tested, and the cytotoxicity call was “inactive”.
With Cc1ccc(=O)[nH]n1 the cytotoxicity call was “inactive”.
With COc1ccc(S(=O)(=O)Nc2ccc3c(c2)C(=O)N([C@@H](C)CO)C[C@@H](C)[C@@H](CN(C)Cc2ccc(C(F)(F)F)cc2)OCCCC[C@@H](C)O3)cc1 the cytotoxicity call was “active”.
With C[C@H](CO)N1C[C@H](C)[C@@H](CN(C)Cc2ccncc2)Oc2cc(C#CCN(C)C)ccc2S1(=O)=O the cytotoxicity call was “inactive”.
COc1ccc(S(=O)(=O)Nc2ccc3c(c2)CC(=O)N([C@@H](C)CO)C[C@H](C)[C@@H](CN(C)Cc2ccc(-c4ccccc4)cc2)O3)cc1 was tested, and the cytotoxicity call was “inactive”.
In the case of C[C@@H]1CN([C@H](C)CO)S(=O)(=O)c2ccc(Br)cc2O[C@H]1CN(C)C(=O)Nc1ccccc1, the cytotoxicity call is reported as “inactive”.
With COc1ncc(-c2ccc3c(Nc4cc(Oc5cc(F)cc(F)c5)cc(C(=O)O)c4)c(S(=O)(=O)NC4CC4)cnc3c2)c(OC)n1 the cytotoxicity call was “inactive”.
CCC(=O)c1ccc(Cl)s1 was tested, and the cytotoxicity call was “inactive”.
With C[C@@H]1CN([C@H](C)CO)C(=O)Cc2cc(NS(=O)(=O)c3ccc(Cl)cc3)ccc2O[C@@H]1CN(C)Cc1ccc(Oc2ccccc2)cc1 the cytotoxicity call was “active”.
With C[C@H](CO)N1C[C@H](C)[C@H](CN(C)S(=O)(=O)c2cn(C)cn2)Oc2ncc(-c3cccc(F)c3)cc2C1=O the cytotoxicity call was “inactive”.
In the case of CCS(=O)(=O)N1CC[C@]2(CC1)CN([C@@H](CO)c1c2c2ccc(cc2n1C)OC)C(=O)c1cccc(c1)F, the cytotoxicity call is reported as “inactive”.
With COc1ccc2c3c([nH]c2c1)[C@@H](CO)N(C[C@]13CCN(CC1)Cc1ccccc1OC)C(=O)Nc1ccc(cc1)F the cytotoxicity call was “active”.
With Cc1cccc(Oc2ccc(NC(=O)C3CCC(C)CC3)cc2)c1 (stereo not drawn) the cytotoxicity call was “inactive”.
With CN1CCN(Cc2ccc(NC(=O)Nc3ccc(Oc4cc(NC(=O)C5CC5)ncn4)cc3)cc2C(F)(F)F)CC1 the cytotoxicity call was “active”.
CO[C@H]1CN(C)C(=O)c2ccc(NS(=O)(=O)c3cn(C)cn3)cc2OC[C@@H](C)N(Cc2cccc(F)c2)C[C@H]1C was tested, and the cytotoxicity call was “inactive”.
